Structures are written as SMILES.

The target in the first assay is Solute carrier family 2, facilitated glucose transporter member 1 (Homo sapiens) (UniProt P11166). In words: ST_JUDE_LEISH: Cytotoxicity at 2uM final concentration against transgenic Leishmania Mexicana promastigotes LmGLUT1 that are glucose transport deficient and complemented with the human glucose transporter GLUT1. Activity is measured by DNA content using SYBR green in vitro. It is filed as functional.
Sequence of Solute carrier family 2, facilitated glucose transporter member 1 (Homo sapiens) (P11166 whole entry): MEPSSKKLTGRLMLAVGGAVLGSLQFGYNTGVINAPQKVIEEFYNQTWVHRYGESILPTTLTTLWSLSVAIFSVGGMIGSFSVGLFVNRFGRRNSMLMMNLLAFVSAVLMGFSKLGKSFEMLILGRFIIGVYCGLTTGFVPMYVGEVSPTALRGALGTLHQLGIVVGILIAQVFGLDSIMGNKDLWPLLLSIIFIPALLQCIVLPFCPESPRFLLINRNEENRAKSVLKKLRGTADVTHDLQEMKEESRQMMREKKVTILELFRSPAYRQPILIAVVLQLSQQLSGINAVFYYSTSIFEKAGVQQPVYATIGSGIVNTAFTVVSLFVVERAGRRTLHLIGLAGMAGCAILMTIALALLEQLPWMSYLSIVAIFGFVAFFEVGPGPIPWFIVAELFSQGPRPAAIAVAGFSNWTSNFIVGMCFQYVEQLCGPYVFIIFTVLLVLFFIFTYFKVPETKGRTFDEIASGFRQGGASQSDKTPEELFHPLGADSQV
As a reminder, the inhibition is the drop in the measured response relative to a control, in per cent. With `COc1ccc2nc(NC(N)=NC(=O)Nc3ccccc3)nc(C)c2c1`, the inhibition is 2.55%. On the same count and under the same terms, the result for `CC12CCC(C(=O)N(CC(O)Cn3c4ccc(Cl)cc4c4cc(Cl)ccc43)C1=O)C2(C)C` (stereo unspecified) reads 2.14%; that for `CC(C)(C)c1ccc(CNC(=O)c2cc(CNC3CCC(N)CC3)ccc2O)cc1` (stereo unspecified), 0.08%.

As for `Cc1ccc(C2CCN(CCCCNC(=O)c3ccc(NC(=O)c4ccc(Cl)cc4)cc3)CC2)c(OCC(F)(F)F)c1`, the inhibition is 0.04%. On the same count and under the same terms, as for `CCCCCCn1c2c(c(=N)c3c1CCC3)CCC2`, the figure is 86.4%; as for `Cc1cc(F)ccc1Nc1nc(N(C)c2ccccc2)c2cccc(OCCO)c2n1`, 13.7%. The same measure, in the same setting: as for `CNc1cc(-c2ccc3ccnc(N)c3c2)nc(N)n1`, the figure is -1.76%; as for `Cc1cc(N[C@@H](CC(C)C)C(=O)NCc2cccc(F)c2)nc(Nc2ccccc2)n1`, 4.15%.

As to `CCc1cc2c(Sc3nc4ccccc4[nH]3)ncnc2s1`, the inhibition was 0.94%. Still for that read-out and setting: as for `COc1ccc(CNCc2ccc(-c3ccc(-c4nc5cccc(C)c5[nH]4)s3)cc2)cc1`, the figure is 18.1%; as for `O=C(O[C@H]1CN[C@H](C#Cc2cc3ncnc(Nc4ccc5c(ccn5S(=O)(=O)c5cccs5)c4)c3s2)C1)N1CCOCC1`, 9.76%. `Nc1nccc2ccc(OC3CCCCC3)cc12`: the inhibition is 0.26%. On the same count and under the same terms, as for `Cc1cccc2nc(-c3cccc(-c4ccc(NC(=O)COC(C)C)cc4)c3)[nH]c12`, the figure is -3.18%; as for `Fc1ccc2[nH]c(-c3ccc(-c4ccc(CNCCN5CCNCC5)cc4)cc3)nc2c1`, -0.25%; as for `Cc1ccc2[nH]c(-c3cc(-c4ccc(OCc5ccccc5)cc4)cnc3N)nc2c1`, 1.75%. Consider `COc1ccccc1C(=O)N1CCN(Cc2cccs2)CC1`, for which the inhibition came out at 7.76%.

As for `OC1CCC(Nc2ccc3ncc(-c4ccc(Cl)cc4)n3n2)CC1` (stereo unspecified), the inhibition was found to be 8.13%. Still for that read-out and setting: as for `CN1CCc2ccc(NC(=O)Nc3cccc(C(=O)c4ccccc4)c3)cc2C1`, the figure is 3.19%. The same measure, in the same setting: the result for `CC(=O)N(Cc1nc(-c2cc(C(F)(F)F)cc(C(F)(F)F)c2)cs1)c1c(C)cccc1C` reads 4.36%; that for `COc1ccc(C2=CCN(c3ccc(Cl)c(Cl)c3)C2=O)cc1OCCN1CCCCC1`, 3.36%; that for `CN(CCc1ccccc1)c1ncc(-c2ccccc2CNCc2ccccc2O)cn1`, 0.08%.

For `COc1ccccc1CCN1CCC(CN(C)Cc2ccc(O)c(Cl)c2)CC1`, the inhibition stood at 2.46%. The same measure, in the same setting: the result for `COc1ccc2c(NN=Cc3ccccc3Cl)ccnc2c1` reads 3.65%. Same read-out and setting: as for `CC(C)(C)c1ccc(CNC(=O)/C=C/c2ccc(-c3nc4cc(C(C)(C)C)ccc4[nH]3)cc2)cc1`, the figure is 2.35%; as for `COC(=O)c1noc(C)c1I`, 0.86%. On the same count and under the same terms, the result for `CCN1CCc2c1cc(C(=O)N[C@@H](Cc1ccccc1)[C@H](O)CNC(C)(C)c1cccc(C(F)(F)F)c1)cc2N1CCCCS1(=O)=O` reads 5.34%.

For the next assay, the target named is Hexose transporter 1 (Plasmodium falciparum) (UniProt O97467). In words: ST_JUDE_LEISH: Cytotoxicity at 2uM final concentration against transgenic Leishmania Mexicana promastigotes LmPfHT that are glucose transport deficient and complemented with the Plasmodium falciparum hexose transporter. Activity is measured by DNA content using SYBR green in vitro. The class given is functional.
On to `Nc1ccc(-c2nc3cc(Cc4ccc5[nH]c(-c6ccc(N)cc6)nc5c4)ccc3[nH]2)cc1`, for which the inhibition is -2.2%. On the same count and under the same terms, as for `CCCC(C)NC(=O)[C@H](Cc1ccccc1)NC(=O)c1ccc(O)c(-c2ccc(OC)cc2)c1` (stereo partly specified), the figure is 3.09%; as for `CC(=O)Nc1cccc(Nc2nccc(-c3c(-c4cccc(NC(=O)c5c(F)cccc5F)c4)nn4ncccc34)n2)c1`, 11%. On to `COc1ccc2nccc([C@@H](O)CN3CCC(NCc4nc5c([N+](=O)[O-])cccc5[nH]4)CC3)c2c1`, for which the inhibition turned out to be 2.99%. Same read-out and setting: as for `O=C(NCc1ccc(F)cc1)Nc1cccc(-c2ccc(-c3nc4cc(F)ccc4[nH]3)cc2)c1`, the figure is 7.78%; as for `CC1(C)N=C(N)N=C(NOCc2ccc(Cl)c(Cl)c2)N1`, 1.13%. On the same count and under the same terms, the result for `CCn1c(Sc2ccc([N+](=O)[O-])c(C#N)c2)nnc1-c1ccc(Cl)cc1` reads 7.38%; that for `COc1ccc2ccccc2c1CCCCN1CCN(CC(c2ccc(F)cc2)N2CCN(C(C)C)CC2)CC1` (stereo unspecified), 9.64%.

As for `OCCNc1nc(Nc2cccc(O)c2)nc2ccccc12`, the inhibition was determined as 3.14%. Still for that read-out and setting: the result for `Oc1cccc(-c2nc(-c3ccccc3)c(-c3ccc4oc5ccc(-c6[nH]c(-c7cccc(O)c7)nc6-c6ccccc6)cc5c4c3)[nH]2)c1` reads 2.88%. Still for that read-out and setting: the result for `CCN(CC)C(=S)N/N=C1/C(=O)Nc2c(C)cccc21` reads 4.85%; that for `Cn1cnc2c(Nc3ccncc3)nc(-c3ccc4ccccc4c3)nc21`, 0.97%; that for `Cc1nc2ccccc2n1C1CC2CCC(C1)N2CCCC1(c2ccccc2)CCN(C(=O)OCc2ccccc2)CC1` (stereo unspecified), 0.85%. On to `CN(c1ccc(NC(=O)Nc2cc(C(C)(C)C)on2)cc1)c1ccnc(NCCN2CCOCC2)n1`, for which the inhibition is 57.4%. For `COc1ccc2nc(NC(N)=NC(=O)Nc3ccccc3)nc(C)c2c1`, the inhibition came to 2.15%.

With `CC12CCC(C(=O)N(CC(O)Cn3c4ccc(Cl)cc4c4cc(Cl)ccc43)C1=O)C2(C)C` (stereo unspecified), the inhibition turned out to be 0.85%. The same measure, in the same setting: as for `CC(C)(C)c1ccc(CNC(=O)c2cc(CNC3CCC(N)CC3)ccc2O)cc1` (stereo unspecified), the figure is -1.35%.

For `Cc1ccc(C2CCN(CCCCNC(=O)c3ccc(NC(=O)c4ccc(Cl)cc4)cc3)CC2)c(OCC(F)(F)F)c1`, the inhibition is 1.32%. `CCCCCCn1c2c(c(=N)c3c1CCC3)CCC2`: the inhibition came out at 85.9%. Same read-out and setting: as for `Cc1cc(F)ccc1Nc1nc(N(C)c2ccccc2)c2cccc(OCCO)c2n1`, the figure is 11.2%. On the same count and under the same terms, as for `CNc1cc(-c2ccc3ccnc(N)c3c2)nc(N)n1`, the figure is 0.35%; as for `Cc1cc(N[C@@H](CC(C)C)C(=O)NCc2cccc(F)c2)nc(Nc2ccccc2)n1`, 2.87%. Consider `CCc1cc2c(Sc3nc4ccccc4[nH]3)ncnc2s1`, for which the inhibition was determined as 0.97%. Regarding `COc1ccc(CNCc2ccc(-c3ccc(-c4nc5cccc(C)c5[nH]4)s3)cc2)cc1`, the inhibition is 13.2%. Still for that read-out and setting: the result for `O=C(O[C@H]1CN[C@H](C#Cc2cc3ncnc(Nc4ccc5c(ccn5S(=O)(=O)c5cccs5)c4)c3s2)C1)N1CCOCC1` reads 13.6%. Same read-out and setting: as for `Nc1nccc2ccc(OC3CCCCC3)cc12`, the figure is 1.26%. The same measure, in the same setting: as for `Cc1cccc2nc(-c3cccc(-c4ccc(NC(=O)COC(C)C)cc4)c3)[nH]c12`, the figure is 0.45%. Regarding `Fc1ccc2[nH]c(-c3ccc(-c4ccc(CNCCN5CCNCC5)cc4)cc3)nc2c1`, the inhibition came to 1.53%.

For the compound `Cc1ccc2[nH]c(-c3cc(-c4ccc(OCc5ccccc5)cc4)cnc3N)nc2c1`, the inhibition was 2.05%. The same measure, in the same setting: the result for `COc1ccccc1C(=O)N1CCN(Cc2cccs2)CC1` reads 7.28%. Same read-out and setting: as for `OC1CCC(Nc2ccc3ncc(-c4ccc(Cl)cc4)n3n2)CC1` (stereo unspecified), the figure is 3.98%. On the same count and under the same terms, as for `CN1CCc2ccc(NC(=O)Nc3cccc(C(=O)c4ccccc4)c3)cc2C1`, the figure is 2.01%; as for `CC(=O)N(Cc1nc(-c2cc(C(F)(F)F)cc(C(F)(F)F)c2)cs1)c1c(C)cccc1C`, 4.86%. In the case of `COc1ccc(C2=CCN(c3ccc(Cl)c(Cl)c3)C2=O)cc1OCCN1CCCCC1`, the inhibition was 1.21%. Same read-out and setting: the result for `CN(CCc1ccccc1)c1ncc(-c2ccccc2CNCc2ccccc2O)cn1` reads -1.17%; that for `COc1ccccc1CCN1CCC(CN(C)Cc2ccc(O)c(Cl)c2)CC1`, 5.47%; that for `COc1ccc2c(NN=Cc3ccccc3Cl)ccnc2c1`, 4.27%.

As to `CC(C)(C)c1ccc(CNC(=O)/C=C/c2ccc(-c3nc4cc(C(C)(C)C)ccc4[nH]3)cc2)cc1`, the inhibition was 3.4%. On the same count and under the same terms, as for `COC(=O)c1noc(C)c1I`, the figure is 0.08%. Consider `CCN1CCc2c1cc(C(=O)N[C@@H](Cc1ccccc1)[C@H](O)CNC(C)(C)c1cccc(C(F)(F)F)c1)cc2N1CCCCS1(=O)=O`, for which the inhibition was -3.32%.

For the origin of these results see ChEMBL document CHEMBL3433997, “St. Jude Leishmania screening dataset” (2016).
